# ATXN2 expr inh – ATXN2 expression inhibition; HEK-293 ATXN2-luciferase reporter, luminescence, 24 h; Potency, µM (doses to about 57 µM), inactives show at the top dose activity change, negative = inhibition, actives largely listed as inhibitors; 0.72% of 360,000 active; AID 1745845; note: % is set by controls: 0 for no effect and ±100 for the full control effect; nearly all actives have a fitted effect of over 55% in size
#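 qHTS (up to 57 uM final) was run with 24 h compound exposure of reporter cells at 37 °C. Each well was multiplexed: SteadyGlo luminescence measured ATXN2-luciferase expression after a fluorogenic Gly-Phe-AFC viability readout (25 uM final).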
# ATXN viability – cell viability loss in ATXN counter-screen. S2 cells (HEK-293 line with an ATXN2-luciferase reporter) viability, CellTiter-Fluor protease fluorescence, 24 h. Potency, µM (series often up to 56.7 µM), hits mostly cytotoxic. 0.49% of 400,000 active. AID 651635; note: nearly all actives have a fitted effect of over 40% in size
# TGFb inhibitor – TGF-b pathway inhibition. HepG2 CAGA-GFP TGF-b/SMAD3 reporter, GFP fluorescence, 18 h; TGF-beta stimulated, 500 pg/mL final. Potency, µM (series often up to 46.1 µM), inactives show at the top dose activity, negative = inhibition, usual class: inhibitors. 1.2% of 410,000 active. AID 588855; note: % is set by controls: 0 for no effect and ±100 for the full control effect; nearly all actives have a fitted effect of over 65% in size
#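 TGF-beta reporter screen: HEPG2 CAGA-GFP, 1% FBS, 500 pg/mL TGF-beta final, 18 h; per-cell GFP summed per well; curves fitted and categorized by class.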
# HepG2 tox – kills HepG2 cells in TGF-b inhibitor counter-screen. HepG2 CAGA-GFP viability, ATP luminescence, 18 h. Potency, µM (titrated, usually from 46.1 µM), for the others: at the highest dose activity change, negative = cytotoxicity, most hits filed as cytotoxic. 0.76% of 410,000 active
#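 CellTiter-Glo luminescence gave cytotoxicity after 18 hours at 37 degrees C. The cells were HepG2 CAGA-GFP in 1% FBS DMEM, stimulated with 500 pg/mL TGF-beta after compound addition. %Activity was normalised to no-cell wells (complete cell-killing) and DMSO (no toxicity), and curves were fitted and classified.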
# DT40 TDP1 CPT – growth inhibition of DT40 Tdp1-/-;hTDP1 cells with camptothecin (screen for TDP1 inhibitors); 12% of 420,000 active; chicken DT40 Tdp1-/-;hTDP1 cells + 20 nM CPT, ATP luminescence, 48 h; Potency, µM (series often up to 46.2 µM), inactives show at the highest dose activity change, negative = growth inhibition, usual class: inhibitors; note: % is set by controls: 0 for no effect and ±100 for the full control effect; nearly all actives have a fitted effect of over 55% in size
#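 Cell growth measured by CellTiter-Glo luminescence after a minimum 48 h, 37 C compound exposure with 20 nM CPT in Tdp1-knockout DT40 cells stably expressing hTDP1, seeded 400/well; qHTS titration format.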
# DT40 TDP1 no CPT – qHTS for Inhibitors of human tyrosyl-DNA phosphodiesterase 1 (TDP1): qHTS in cells in absence of CPT; DT40 Tdp1-/- hTDP1 cells, no CPT, ATP luminescence, 48 h; Potency, µM (highest dose often 46.2 µM), inactives show at the highest dose activity change, negative = growth inhibition, most hits filed as inhibitors; 15% of 420,000 active; AID 686978, 2013; note: % is set by controls: 0 for no effect and ±100 for the full control effect; nearly all actives have a fitted effect of over 55% in size
#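 Growth kinetics read by CellTiter-Glo luminescence after ≥48 hr at 37 °C. Cells: DT40 Tdp1-/- stably carrying human TDP1, 400 per well, compound exposure in the absence of CPT (DMSO vehicle).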
# * hit, by the source's call; i = inactive; ? = inconclusive; · = no result given. The list is not random: actives were taken first. Their share in the collection is about 17%. Calls come from the whole dose curve; as a rule, active = well fitted curve in the direction sought with a large enough effect; inconclusive = small, poorly fitted or top-dose-only effect, or another doubt; inactive = no such curve, though single readings can be large; an effect the other way counts as inactive or inconclusive. Potency is the fitted concentration of half-maximal effect.
SMILES,ATXN2 expr inh,ATXN viability,TGFb inhibitor,HepG2 tox,DT40 TDP1 CPT,DT40 TDP1 no CPT
COc1cccc(C(=O)Nc2c(C(=O)Nc3ccc(F)cc3)oc3ccccc23)c1OC,31.6%,i,0.3%,-23.9%,-11.3%,?
COc1ccc(Nc2ncccc2C(=O)NCc2ccccc2)cc1,-7.5%,i,15.1%,-14.1%,-1.4%,-29.0%
COC(=O)c1ccc(NC(=O)CC2C(=O)N(c3ccccc3)C(=O)N2Cc2ccco2)cc1 (stereo not given),·,·,-3.4%,-20.0%,?,-39.6%
CCOc1cc(-c2nnc(SCC(=O)NCCCOC)nc2-c2ccc(OC)c(OCC)c2)ccc1OC,·,·,31.9%,0.3%,-26.0%,?
Cc1ccc(CCNC(=O)C2COc3ccccc3C2)cc1 (stereo not given),11.5%,i,?,-21.2%,?,-22.3%
O=C(COC(=O)c1cccnc1Cl)Nc1ccc(N2CCOCC2)cc1,·,i,-1.0%,9.7%,-2.5%,3.5%
COC(=O)N1CCC2(CC1)CN(c1ccc(-c3ccccc3)cc1)C2,·,·,·,·,5.7%,-22.7%
CC(=O)c1ccc(NC(=O)CSc2nnc(-c3ccco3)c(-c3ccco3)n2)cc1,13.5%,i,11.1%,-0.9%,?,-25.7%
O=C(COc1ccc2c(-c3ccccc3)cc(=O)oc2c1)Nc1ccc(CCO)cc1,·,?,-6.2%,-37.2%,8.2µM*,7.31µM*
Fc1ccc(Cn2nnnc2C(c2cccs2)N2CCN(C3CCCCC3)CC2)cc1 (stereo not given),-9.5%,?,-22.0%,-36.5%,14.6µM*,16.4µM*
CCOC(=O)c1[nH]c2ccc(OC)cc2c1NC(=S)N1CCN(c2ccccc2OC)CC1,-15.1%,i,?,-12.3%,5.17µM*,8.2µM*
COc1ccc(NC(=O)CN(Cc2ccccc2)S(=O)(=O)c2ccc(C)cc2)cc1Cl,-16.8%,i,?,-9.8%,18.4µM*,?
Cc1ccc(C)c(CSc2ccc3nnc(CCNS(=O)(=O)c4ccccc4)n3n2)c1,·,·,0.0%,-4.2%,?,?
COC(=O)c1cccc(CSc2nc(-c3ccccc3)c(C#N)c(=O)[nH]2)c1,-0.5%,i,-10.6%,0.5%,1.6%,10.0%
Cc1ccc(-c2csc(N/N=C/c3ccco3)n2)cc1,37.8%,i,-28.2%,-30.3%,?,?
O=c1c2ccccc2ncn1CCCOc1ccccc1[N+](=O)[O-],29.5%,i,-4.5%,0.1%,?,?
O=C(Nc1cccc(-c2nc3ccccc3o2)c1)c1cc([N+](=O)[O-])ccc1N1CCOCC1,·,·,-24.2%,-12.1%,?,8.2µM*
C=CCn1c(COc2ccc(Cl)cc2)nnc1SCC(=O)N/N=C/c1cccc(O)c1,-13.5%,?,?,-1.0%,?,?
COc1ccc(C)cc1Nc1n[n+](-c2ccccc2)c(-c2ccc(N(C)C)cc2)s1,?,?,-16.8%,-40.6%,10.3µM*,20.6µM*
COc1cc2c(C(=O)N(C)c3cccc(C(F)(F)F)c3)cn(CC(C)C)c(=O)c2cc1OC,-22.0%,i,-11.1%,-18.0%,13µM*,18.4µM*
O=C(c1ccc([N+](=O)[O-])s1)N1CCN(c2ccc(C(F)(F)F)cn2)CC1,-31.0%,i,?,-34.7%,13µM*,16.4µM*
CCOC(=O)c1cnc(-n2nc(C)cc2C)nc1Nc1ccc(OC)cc1,0.9%,i,-9.4%,0.7%,8.2µM*,11.6µM*
CC1CC=CC2C1C(=O)N(Cc1ccccc1)C2c1ccc2ccccc2c1 (stereo not given),·,·,11.2µM*,-74.6%,·,·
COc1ccc(Cc2noc(CN3CCN(Cc4cccc(Cl)c4)CC3)n2)cc1OC,-15.7%,i,-19.7%,-29.0%,?,10.3µM*
Cc1ccc(CNC(=O)CS(=O)Cc2nc(-c3cccs3)oc2C)cc1 (stereo not given),-5.7%,i,-24.1%,-14.9%,23.1µM*,?
SMILES,ATXN2 expr inh,ATXN viability,TGFb inhibitor,HepG2 tox,DT40 TDP1 CPT,DT40 TDP1 no CPT
CCOc1ccc(OCC)c(NC(=O)CCc2nc3cccnc3n2Cc2cccs2)c1,·,·,-9.9%,-29.9%,?,16.4µM*
Cc1ncc(CN2CCN(C(C)C)C(CCO)C2)s1 (stereo not given),-8.6%,i,2.4%,-11.9%,-2.7%,2.5%
CCCCc1nnc(SCCSc2nnc(CCCC)n2N)n1N,4.7%,i,-12.1%,-10.1%,3.8%,4.3%
CC1CC=CC2C1C(=O)N(Cc1ccccc1)C2c1ccc(C(F)(F)F)cc1 (stereo not given),·,·,?,-8.4%,·,·
COc1ccccc1N(C1=NCCCS1)S(=O)(=O)c1ccc(C(C)(C)C)cc1,-20.4%,i,2.8%,-3.4%,20.6µM*,23.1µM*
Cc1ccc(CCNC(=O)CS(=O)Cc2nc(-c3ccccc3C)oc2C)cc1 (stereo not given),·,·,?,-33.5%,?,?
CCOC(=O)C(C(=O)OCC)[C@@H]1CS(=O)(=O)C[C@H]1C(C(=O)OCC)C(=O)OCC,-26.1%,i,8.8%,-7.6%,-2.8%,-22.6%
CCOC(=O)C1C(=O)N(O)CC1c1cccc(Oc2ccccc2)c1 (stereo not given),·,i,-25.8%,-31.1%,4.8%,-28.4%
Cc1nnc(N2CCC(C(=O)NC(C)C)CC2)c2nn(-c3ccc(Cl)cc3)c(C)c12,2.9%,i,15.6%,2.0%,7.7%,16.8%
CCN(CC)S(=O)(=O)c1cccc(S(=O)(=O)N2CCCCC2)c1,0.1%,i,1.1%,4.0%,-6.4%,-7.8%
COc1cc(OC)c(NS(=O)(=O)c2cc(-c3cnc(C)o3)ccc2OC)cc1Cl,-10.1%,?,23.7%,-13.7%,20.6µM*,13µM*
Cc1ccccc1NC(=O)C1CCCN(c2ncnc3onc(-c4ccc(F)cc4)c23)C1 (stereo not given),·,i,-3.3%,0.0%,?,-29.9%
COC(=O)[C@@H]1CCCN1C(=O)c1c(OC)cc(=O)n2c1CCN(Cc1ccc3nsnc3c1)CC2,·,i,·,·,0.9%,-15.4%
O=C(Nc1ccc(F)c(Cl)c1)c1csc(COCCO)n1,26.8%,i,-5.0%,-24.6%,-26.2%,-23.6%
COc1ccccc1-c1cc(NC=O)c2ncc(-c3cccc(C(C)=O)c3)n2c1,?,?,-26.1%,-41.1%,6.51µM*,7.31µM*
